According to PubChem BioAssay AID720519 (National Center for Advancing Translational Sciences (NCATS), 2013):
Records with an inconclusive call do not appear. Calls of active or inactive are those of the source. Calls follow the shape of the dose curve; as a rule, active = well fitted activation curve with a large enough effect; inconclusive = small, poorly fitted or top-dose-only effect; inactive = flat fitted curve, though single readings scatter.

Assay: qHTS for Inhibitors of Cell Surface uPA Generation: Confirmatory Assay for Cherry-picked Compounds
Details: cell surface uPA activity generation, qHTS confirmation; series mostly up to 115 µM
In short: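 RAW 264.7 cells at 4000/well, incubated overnight, then treated with compounds. After 24 h at 37 C, viability was read by ATPlite luminescence. An increase in signal indicates blocked uPA-dependent LF entry.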

Potency, inactive:
CCn1nc(NS(=O)(=O)c2ccccc2)c2cc3cc(C)ccc3nc21, CN(C)c1ccc(S(=O)(=O)N2CCC(Cc3ccccc3)CC2)cn1, CCN(CC)c1c([N+](=O)[O-])c(=O)sc2ccccc12, COc1cc(F)ccc1S(=O)(=O)n1c(C)nc2ccccc21, Cc1nnc2ccc(-c3ccc(NS(=O)(=O)c4ccc(Cl)s4)cc3)nn12, CC1(C)CC(CCC(=O)NC(=S)Nc2ccccc2Cl)C(=O)O1 (centres undefined), O=C(CCCC(=O)N1CCN(c2ccccc2F)CC1)c1ccccc1, CCS(=O)c1scc(-c2ccc(Cl)cc2)c1C#N (centres undefined), Cc1ccc2oc(C(=O)N(Cc3ccc(N(C)C)cc3)C3CCS(=O)(=O)C3)c(C)c2c1 (centres undefined), CC1CS(=O)(=O)CCN1N=Cc1ccc([N+](=O)[O-])o1 (centres undefined), C=CCNC(=S)NCC=C, Cc1cc(C)c(NC(=O)Cn2nnc(C(=O)NCc3ccc4c(c3)OCO4)c2N)c(C)c1, CC(Sc1nnc2ccccn12)C(=O)NCc1ccc2c(c1)OCO2 (centres undefined), CCOC(=O)c1ccccc1N=Cc1c(O)c2ccccc2oc1=O, COc1ccc(C(=O)N2CCN(c3ccc(C(C)=O)cc3)CC2)cc1S(=O)(=O)N1CCCC1, CCCc1nn2c(=O)cc(CSCC(=O)Nc3ccccc3)nc2s1, C=CCn1c(SCc2ccc(C(=O)NCCO)cc2)nc2ccccc2c1=O, O=[N+]([O-])c1ccc(C[n+]2cccc(O)c2)cc1, CC/C(=N\Nc1ccccc1[N+](=O)[O-])c1ccc(O)cc1, O=C(O)CNS(=O)(=O)c1ccc2c(c1)Cc1cc(S(=O)(=O)NCC(=O)O)ccc1-2, COc1ccc(CNCCC2(C(C)C)CCOC(C)(C)C2)cc1 (centres undefined), COc1ccc(-n2ncc3c(=O)n(CC(=O)NC(C)C)cnc32)cc1, CCN(C(=O)CSc1ncnc2sccc12)c1c(N)n(Cc2ccccc2)c(=O)[nH]c1=O, CCOc1ccccc1C(=O)NC1CCN(CC(=O)Nc2cc(OC)ccc2OC)CC1, O=C(COC(=O)c1ccc2ncsc2c1)NCc1cccc(Cl)c1, CC1CCCC(NC(=O)CNC(=S)N(Cc2ccccc2)Cc2cccs2)C1C (centres undefined), O=C(/C=C/c1cccc(F)c1)Nc1cc(S(=O)(=O)N2CCOCC2)ccc1Cl, Cc1cc(=O)[nH]c2c(C)cc(S(=O)(=O)Nc3ccc(O)cc3)cc12, COc1ccccc1CN1CC(C(=O)NCc2cccc(C)n2)CCC1=O (centres undefined), Cn1cc(SCC(=O)Nc2nccs2)c2ccccc21, CC1(C)C([N+](=O)[O-])C(c2ccc(F)cc2)NC(c2ccc(F)cc2)C1[N+](=O)[O-] (centres undefined), O=C(C[C@@H]1C/C=C\C[C@H](Cc2ccc(F)cc2)C(=O)OC[C@H]2CCCN2C1=O)N[C@H](CO)Cc1ccccc1, CC1CC(C)(C)Nc2ccc(N=O)cc21 (centres undefined), COCc1cc(C)nc2sc(C(=O)Nc3nccs3)c(N)c12, CC1CC(=O)Nc2ccccc2N1C(=O)Cn1cnc2ccc(Br)cc2c1=O (centres undefined), CCN(CC)C(=O)Cn1cc(/C=C(\C#N)C(=O)NC2CC2)c2ccccc21, OC(COc1ccc(Br)cc1)CN1CCN(c2ccccc2)CC1 (centres undefined), COc1ccc(OC)c(S(=O)(=O)N2CCN(Cc3ccccc3)CC2)c1, O=C(NC[C@H]1CCCO1)c1cccc2c1C(=O)c1ccc(-c3ccc(F)cc3OCc3ccccc3)cc1S2(=O)=O
